Results filed as inconclusive are left out. Activity calls are given as the source filed them. Calls follow the shape of the dose curve; as a rule, active = well fitted cell-killing curve with a large enough effect; inconclusive = small, poorly fitted or top-dose-only effect, or effect the other way; inactive = no such curve, though single readings can be large or run the other way.

The results in this text go back to PubChem BioAssay AID1345085 (National Center for Advancing Translational Sciences (NCATS), 2018).
% is scaled to controls: 0 for no effect and ±100 for the full control effect; potency is read from the fitted curve at half-maximal effect.

The test system of the experiment is CAOV3. The experiment is described as follows: Confirmatory qHTS for gynecologic anti-cancer compounds from libraries of approved drugs and bioactive compounds. Also: nearly all actives have a fitted effect of over 55% in size. As to conditions: gynecologic cancer cell panel viability, ATPlite luminescence, 48 h; series mostly up to 57.6 µM. The essentials:
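Viability is measured as ATP-dependent luciferase light using ATPlite, read 15 min after reagent addition at room temperature. Compounds, in DMSO, span 57.5 uM down to 0.977 nM over 11 threefold steps for 48 h.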
Regarding `CC[C@H](Nc1ncnc2nc[nH]c12)c1nc2cccc(F)c2c(=O)n1-c1ccccc1`, the activity change, negative = viability loss is -13.8% [at 10.7 µM] (inactive).

Regarding `CNC(=O)c1ccccc1Sc1ccc2c(/C=C/c3ccccn3)n[nH]c2c1`, the Potency was 6.85 µM (active).

Regarding `COc1ccc2c(c1OC)C(=O)O[C@@H]2[C@H]1c2c(cc3c(c2OC)OCO3)CCN1C`, the Potency result is “inactive”.

For `Cc1ccn(-c2ccc(-c3ncco3)cc2)c(=O)c1-c1ccc2nc(N)ncc2c1`, the Potency entry is “inactive”.

For the compound `CCc1cccc(CC)c1NC(=O)N1Cc2[nH]nc(NC(=O)c3ccc(N4CCN(C)CC4)cc3)c2C1`, the Potency was 2.43 µM (active).

Consider `COc1cc(N2CCC(N)CC2)ccc1Nc1ncc(Cl)c(-c2c[nH]c3ccccc23)n1`, for which the Potency is 3.43 µM (active).

Take `COc1cc2c(c(OC)c1OC)-c1ccc(OC)c(=O)cc1[C@@H](NC(C)=O)CC2`: the Potency result was “inactive”.

On to `COc1ccc2cc3[n+](cc2c1OC)CCc1cc2c(cc1-3)OCO2`, for which the Potency result is “inactive”.

Regarding `CCC1C(=O)N(C)c2cnc(Nc3ccc(C(=O)NC4CCN(C)CC4)cc3OC)nc2N1C1CCCC1` (centres undefined), the Potency is 4.85 µM (active).

Take `C[C@@H](Oc1cc(-c2cnn(C3CCNCC3)c2)cnc1N)c1c(Cl)ccc(F)c1Cl`: the Potency is 17.2 µM (active).

On to `CC[C@@]1(O)C(=O)OCc2c1cc1n(c2=O)Cc2cc3c(CN(C)C)c(O)ccc3nc2-1`, for which the Potency is 0.544 µM (active).

As for `CC(C)n1nc(-c2cc3cc(O)ccc3[nH]2)c2c(N)ncnc21`, the Potency was 19.3 µM (active).

With `Cn1cc(-c2ccc3ncc(Cc4ccc5ncccc5c4)n3n2)cn1`, the Potency entry was “inactive”.

In the case of `FC(F)(F)c1ccc(/C=C/c2nc(COc3ccc(CCCCn4ccnn4)cc3)co2)cc1`, the Potency entry is “inactive”.

Turning to `CS(=O)(=O)c1ccc(C(=O)Nc2ccc(Cl)c(-c3ccccn3)c2)c(Cl)c1`, the Potency entry is “inactive”.

For the compound `CCc1c2c(nc3ccc(O)cc13)-c1cc3c(c(=O)n1C2)COC(=O)[C@]3(O)CC`, the Potency is 0.0385 µM (active).

For the compound `OCc1ccc(-c2ccc(-c3ccc(CO)s3)o2)s1`, the Potency is 0.668 µM (active).

On to `NC1(c2ccc(-c3nc4ccn5c(=O)[nH]nc5c4cc3-c3ccccc3)cc2)CCC1`, for which the Potency entry was “inactive”.

In the case of `C[C@]12CCC(=O)C=C1[C@@H]1C[C@@H]1[C@H]1[C@@H]3[C@@H]4C[C@@H]4[C@@]4(CCC(=O)O4)[C@@]3(C)CC[C@@H]12`, the Potency entry was “inactive”.

With `CCN1C[C@H](C)n2c(c(O)c3c(=O)n(Cc4ccc(F)c(Cl)c4)nc(C(=O)NC)c32)C1=O`, the Potency entry was “inactive”.

`COc1cc(N2CCC(N(C)C)CC2)ccc1Nc1ncc(Cl)c(Nc2ccccc2P(C)(C)=O)n1`: the Potency was 10.9 µM (active).

For `O=C(Nc1cn[nH]c1-c1nc2ccc(CN3CCOCC3)cc2[nH]1)NC1CC1`, the Potency is 0.122 µM (active).

For `CCCc1nn(C)c2c(=O)[nH]c(-c3cc(S(=O)(=O)N4CCN(C)CC4)ccc3OCC)nc12`, the Potency entry was “inactive”.

Regarding `CCCCc1nc2cc(/C=C/C(=O)NO)ccc2n1CCN(CC)CC`, the Potency is 4.85 µM (active).

With `CC(C)Oc1ccc2c(=O)c(-c3ccccc3)coc2c1`, the Potency was 15.3 µM (active).

`Cc1ccc(C(=O)Nc2cccc(C(F)(F)F)c2)cc1-c1ccc2nc(NCCN3CCOCC3)ncc2c1`: the Potency was 24.3 µM (active).

With `Cc1ccccc1C(OCCN(C)C)c1ccccc1` (centres undefined), the Potency result is “inactive”.

On to `CNc1nc(Nc2ccc(C(=O)N3CCOCC3)cc2OC)ncc1Cl`, for which the Potency result is “inactive”.

As to `COc1cc(N2CCC(N3CCN(C)CC3)CC2)ccc1Nc1ncc(Cl)c(Nc2ccccc2S(=O)(=O)C(C)C)n1`, the Potency was 3.43 µM (active).

As to `CO[C@@]12[C@H](COC(N)=O)C3=C(C(=O)C(C)=C(N)C3=O)N1C[C@@H]1N[C@@H]12`, the Potency result is “inactive”.

As for `CC(C)C[C@H](NC(=O)[C@@H](NC(=O)c1cccc(-c2ccccc2)n1)[C@@H](C)O)B(O)O`, the Potency is 0.172 µM (active).

Take `CNC1CCC(N(Cc2cccc(-c3ccncc3)c2)C(=O)c2sc3ccccc3c2Cl)CC1` (centres undefined): the Potency was 27.3 µM (active).

In the case of `c1nc2nc(Nc3ccc(N4CCOCC4)cc3)nc(NC3CCCCC3)c2[nH]1`, the Potency was 4.73 µM (active).

As to `CCCCc1oc2ccccc2c1C(=O)c1cc(I)c(OCCN(CC)CC)c(I)c1`, the Potency is 79.4 µM (active).
